Screening results deposited in PubChem by several laboratories.
A selection: hits, their analogues and other compounds. The true share with any hit is near 2.2%.
LGR2 inh = inhibitors of bursicon-induced LGR2 CRE-luciferase signal, primary screen, cell-based, HEK293, CRE-luciferase reporter, bursicon stimulation; 380,000 compounds, 0.35% hits; Drosophila bursicon receptor LGR2 (rickets); inhibition, % at 9.99 µM; AID 720647, 2013; bursicon-stimulated, 4 h;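 active means drop in luminescence signal, shown as inhibition above about 50% in the replicate tests, limit read from the data, passing the limit was not always enough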;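 further: agonist challenge used bursicon conditioned medium at about half maximal strength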
TROY signal inh = inhibitors of TROY-driven NF-kB signaling, primary screen, Q293 LMP1-TROYcd cells, NF-kB luciferase, uHTS; Q293 LMP1-TROYcd NF-kB luciferase reporter, 4 h; inhibition, % at 10 µM; 360,000 compounds, 0.98% hits;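 active means compounds whose plate-normalised and pattern-corrected inhibition of the luciferase reporter signal at the single screening dose is 50% or more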
HSP90 refold inh = HSP90 inhibitors, primary screen, cell lysate, luminescence; Heat shock protein HSP 90 (rabbit reticulocyte lysate; luciferase refolding); Rabbit reticulocyte lysate, luciferase refolding luminescence, 3 h; inhibition, % at 5.6 µM; 290,000 compounds, 0.91% hits; AID 1789, 2009;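 active means inhibition above the screen-wide mean plus 3 SD, computed separately per campaign, cut at about 16% in these data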;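 further: inhibitors lower the luminescence because luciferase stays unfolded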
TWEAK-Fn14 inh = inhibitors of TWEAK-Fn14 signaling, primary screen, luciferase reporter cells, uHTS; TWEAK-stimulated Fn14 reporter cells, luciferase luminescence, 8 h; inhibition, % at 10 µM; 360,000 compounds, 2% hits; AID 1159606, 2016; in the data active means inhibition above about 50%
Numbers stand for hits; - = inactive; . = no result given.

SMILES | LGR2 inh | TROY signal inh | HSP90 refold inh | TWEAK-Fn14 inh
C[C@@H]1CN([C@@H](C)CO)C(=O)c2cc(NC(=O)CCC(F)(F)F)ccc2O[C@H]1CN(C)CC1CC1 | - | . | . | .
O=c1c(C=NCCCn2ccnc2)c(-c2ccccc2)[nH]n1-c1nc2ccccc2s1 | - | - | - | -
COc1ccc(OC)c2c(C)cc(N3CCCCCC3)nc12 | - | - | - | 103
O=C(CCl)NCCNC(=O)c1cc(OCC(F)(F)F)ccc1OCC(F)(F)F | - | - | - | -
O=c1c2cc3c(cc2[nH]c(=S)n1CCN1CCOCC1)OCO3 | . | 78 | - | -
Clc1ccc(-n2nnnc2-c2cnc(-c3ccncc3)nc2-c2cccs2)cc1 | . | - | - | -
Cc1ccc(S(=O)(=O)c2nc(S(C)(=O)=O)sc2NCC2CCCO2)cc1 (stereo not drawn) | . | . | - | 87
O=C(CCCOc1ccccc1)N1CCN(c2ccccn2)CC1 | . | - | - | 70.5
NC(=O)c1ccc(NC(=O)c2ccc(CN3CCOCC3)cc2)cc1 | . | - | - | -
CCn1c(SCC(=O)Nc2nc3ccc(C)cc3s2)nc2c(c1=O)SC(C)C2 (stereo not drawn) | . | - | - | 93
O=C(/C=C/c1cccs1)NC(=S)Nc1ccc(S(=O)(=O)Nc2ccccc2C(F)(F)F)cc1 | - | 52 | - | -
O=C(COc1cccc2ccccc12)NNC(=O)C1CCCO1 (stereo not drawn) | - | - | - | -
O=C(C[C@H]1CC[C@@H]2[C@H](COC[C@H](O)CN2C(=O)c2ccccn2)O1)N1CCN(c2ccccc2)CC1 | - | . | . | .
O=C(O)c1cccc(NC(=O)c2ccc3c(c2)C(=O)N(CC2CCCO2)C3=O)c1 (stereo not drawn) | . | - | 17 | -
C[C@@H]1CN([C@H](C)CO)S(=O)(=O)c2ccc(-c3cccnc3)cc2O[C@@H]1CN(C)C(=O)C1CCCCC1 | - | . | . | .
COc1cc(/C=C/C(=O)Nc2ccc(OC)c(S(=O)(=O)N3CCOCC3)c2)ccc1OC(F)F | - | 57 | . | -
COc1ccc(-c2csc(NC(=O)c3ccccc3NS(=O)(=O)c3ccc(C)cc3)n2)cc1 | - | 70 | - | 93
COc1ccc(S(=O)(=O)Nc2ccc3c(c2)OC[C@@H](C)N(C(=O)NC(C)C)C[C@@H](C)[C@H](OC)CN(C)C3=O)cc1 | - | . | . | .
CCn1c(C)nc2cc(C(=O)NNC(=O)c3ccc(C)cc3)ccc21 | - | 78 | . | 72
N#C[C@@H]1[C@@H](c2ccc(C#Cc3cccnc3)cc2)[C@@H](CO)N1C(=O)NC1CCCCC1 | - | . | . | .
C=C1C(C(=O)N2CCOCC2)C1C(=O)N1CCOCC1 (stereo not drawn) | - | 57 | - | 78
Cc1ccc(Nc2cc(C)nn2-c2nc(C)cc(=O)[nH]2)cc1 | . | 84 | - | 108
O=C(O)c1cc(NC(=O)c2ccc(Cl)c([N+](=O)[O-])c2)cc(C(=O)O)c1 | - | - | - | -
COC(=O)Nc1ccc(S(=O)(=O)N2CCCc3ccccc32)cc1 | . | - | - | 53
C[C@H]1CN([C@@H](C)CO)C(=O)c2cc(C3=CCCCC3)cnc2O[C@H]1CN(C)C(=O)NC1CCCC1 | - | . | . | .
SMILES | LGR2 inh | TROY signal inh | HSP90 refold inh | TWEAK-Fn14 inh
CN(C)CC(=O)N1[C@@H]2Cn3c(cccc3=O)[C@H]1[C@@H](C(=O)NCc1ccccc1)[C@@H]2CO | - | . | . | .
CCC(=O)NC(=S)Nc1cccc(NC(=O)c2ccc(Cl)cc2Cl)c1 | . | - | - | -
C[C@@H]1CN([C@@H](C)CO)C(=O)c2cc(N(C)C)ccc2O[C@@H](C)CCCCO[C@H]1CN(C)C(=O)C1CCCCC1 | - | . | . | .
O=C(Cc1cccnc1)N1CC2(C1)[C@@H](c1ccccc1)[C@@H](CO)N2C(=O)C1CCCCC1 | - | . | . | .
CC(C)c1ccc(OCc2nc(-c3ccccn3)no2)c(Br)c1 | . | - | - | -
O=C(c1ccccc1)N1CC[C@@H]2[C@@H](CO)Nc3ccc(C#Cc4cccc(F)c4)cc3[C@@H]21 | - | . | . | .
COc1ccc(-c2cnc3c(c2)C(=O)N([C@H](C)CO)C[C@@H](C)[C@@H](CN(C)C)O3)cc1 | - | . | . | .
COc1cc(/C=C2/SC(=S)N(Cc3ccccc3)C2=O)cc(Cl)c1O | - | 51 | - | 65
